# Source: the supplement of paper PMC8728848
# Only a selection was taken, and the strongest signals are over-represented in it overall.
# B1: LTL (Lotus tetragonolobus), P19664 (protein)
# chain: VSFNYTEFKDDGSLILQGDAKIWTDGRLAMPTDPLVNNPKTTRSAGRALYATPVPIWDSATGNVASFVTSFNFLFVIRELKYTPTDGLVFFLAPVGTEIPSGSTGGFLGIFDGSNGFNQFVAVEFDSYHNIWDPKSLRSSHVGIDVNSIMSLKAVNWNRVSGSLEKATIIYDSQTNILSVVMTSQNGQITTIYGTIDLKTVLPEKVSVGFSATTGNPEREKHDIYSWSFTSTLKEPEEQA
# How the values were obtained:
# Assay in all cases: glycan array binding signal (z-score within array); higher = stronger binding
# Conditions in all cases: glycan notation: IUPAC condensed, linker removed
# [1] = target: Fuc(a1-2)Gal(b1-3)GalNAc(b1-3)Gal(b1-4)Glc
# Procedure, shortened: (§1)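 Negative Z-scores can be read as non-binding. The Z-score is calculated within each array and then averaged across arrays of one protein sequence at different concentrations or buffers and across linkers. Arrays, 3228 in all, were curated from the Consortium for Functional Glycomics database and kept only where the protein sequence was available.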
# [2] = target: Fuc(a1-2)Gal(b1-3)[Fuc(a1-4)]GlcNAc(b1-2)Man(a1-3)[Fuc(a1-2)Gal(b1-3)[Fuc(a1-4)]GlcNAc(b1-2)Man(a1-3)]Man(b1-4)GlcNAc(b1-4)GlcNAc
# Procedure, shortened: as §1
# [3] = target: Fuc(a1-2)Gal(b1-3)[Fuc(a1-4)]GlcNAc(b1-3)[Gal(b1-4)GlcNAc(b1-6)]Gal(b1-4)Glc
# Procedure, shortened: as §1
# Fuc(a1-2)Gal(b1-4)GlcNAc = target: Fuc(a1-2)Gal(b1-4)GlcNAc
# Procedure, shortened: as §1
# [4] = target: Fuc(a1-2)Gal(b1-4)GlcNAc6S
# Procedure, shortened: as §1
# [5] = target: Fuc(a1-2)Gal(b1-4)[Fuc(a1-3)]GlcNAc
# Procedure, shortened: as §1
# Fuc(a1-2)GlcNAc = target: Fuc(a1-2)GlcNAc
# Procedure, shortened: as §1
# [6] = target: Fuc(a1-2)[Gal(a1-3)]Gal(b1-3)GalNAc
# Procedure, shortened: as §1
# [7] = target: Fuc(a1-2)[Gal(a1-3)]Gal(b1-4)Glc
# Procedure, shortened: as §1
# [8] = target: Fuc(a1-2)[Gal(a1-3)]Gal(b1-4)GlcNAc(b1-6)GalNAc
# Procedure, shortened: as §1
# [9] = target: Fuc(a1-2)[GalNAc(a1-3)]Gal
# Procedure, shortened: as §1
# [10] = target: Fuc(a1-2)[GalNAc(a1-3)]Gal(b1-4)GlcNAc(b1-3)GalNAc
# Procedure, shortened: as §1
# [11] = target: Fuc(a1-3)[Gal(b1-4)]GlcNAc(b1-3)Gal(b1-4)[Fuc(a1-3)]GlcNAc(b1-3)Gal(b1-4)[Fuc(a1-3)]GlcNAc
# Procedure, shortened: as §1
# [12] = target: Fuc(a1-3)[Gal3S(b1-4)]Glc6S
# Procedure, shortened: as §1
# Gal(b1-3)GalNAc(b1-3)Gal = target: Gal(b1-3)GalNAc(b1-3)Gal
# Procedure, shortened: as §1
# [13] = target: Gal(b1-3)GalNAc(b1-3)Gal(a1-4)Gal(b1-4)Glc
# Procedure, shortened: as §1
# [14] = target: Gal(b1-3)[Fuc(a1-4)]GlcNAc(b1-3)Gal(b1-4)GlcNAc
# Procedure, shortened: as §1
# [15] = target: Gal(b1-3)[Neu5Ac(a2-6)]GalNAc
# Procedure, shortened: as §1
# Gal(b1-4)Gal = target: Gal(b1-4)Gal
# Procedure, shortened: as §1
# [16] = target: Gal(b1-4)GlcNAc(b1-3)Gal(b1-4)GlcNAc(b1-3)Gal(b1-4)GlcNAc(b1-2)Man(a1-3)[Gal(b1-4)GlcNAc(b1-3)Gal(b1-4)GlcNAc(b1-3)Gal(b1-4)GlcNAc(b1-2)Man(a1-6)]Man(b1-4)GlcNAc(b1-4)GlcNAc
# Procedure, shortened: as §1
# [17] = target: Gal(b1-4)GlcNAc(b1-3)Gal(b1-4)GlcNAc(b1-3)Gal(b1-4)GlcNAc(b1-3)Gal(b1-4)GlcNAc(b1-2)Man(a1-3)[Gal(b1-4)GlcNAc(b1-3)Gal(b1-4)GlcNAc(b1-3)Gal(b1-4)GlcNAc(b1-3)Gal(b1-4)GlcNAc(b1-2)Man(a1-6)]Man(b1-4)GlcNAc(b1-4)GlcNAc
# Procedure, shortened: as §1
# [18] = target: Gal(b1-4)GlcNAc(b1-3)Gal(b1-4)GlcNAc(b1-3)GalNAc
# Procedure, shortened: as §1
# [19] = target: Gal(b1-4)GlcNAc(b1-3)Gal(b1-4)GlcNAc(b1-3)[Gal(b1-4)GlcNAc(b1-3)Gal(b1-4)GlcNAc(b1-6)]GalNAc
# Procedure, shortened: as §1
# Gal3S(b1-3)GalNAc = target: Gal3S(b1-3)GalNAc
# Procedure, shortened: as §1
# [20] = target: Gal3S(b1-4)[Fuc(a1-3)]GlcNAc6S
# Procedure, shortened: as §1
# Gal3S6S(b1-4)GlcNAc = target: Gal3S6S(b1-4)GlcNAc
# Procedure, shortened: as §1
# Gal6S(b1-4)Glc = target: Gal6S(b1-4)Glc
# Procedure, shortened: as §1
# Gal6S(b1-4)GlcNAc = target: Gal6S(b1-4)GlcNAc
# Procedure, shortened: as §1
# [21] = target: GalNAc(b1-4)GlcNAc(b1-2)Man(a1-3)[GalNAc(b1-4)GlcNAc(b1-2)Man(a1-6)]Man(b1-4)GlcNAc(b1-4)GlcNAc
# Procedure, shortened: as §1
binder,measurement,setting,value
B1,glycan array binding signal (z-score),[1],0.013
same,glycan array binding signal (z-score),[2],0.157
same,glycan array binding signal (z-score),[3],-0.265
same,glycan array binding signal (z-score),Fuc(a1-2)Gal(b1-4)GlcNAc,0.463
same,glycan array binding signal (z-score),[4],-0.057
same,glycan array binding signal (z-score),[5],4.58
same,glycan array binding signal (z-score),Fuc(a1-2)GlcNAc,2.03
same,glycan array binding signal (z-score),[6],0.102
same,glycan array binding signal (z-score),[7],-0.211
same,glycan array binding signal (z-score),[8],-0.201
same,glycan array binding signal (z-score),[9],-0.25
same,glycan array binding signal (z-score),[10],-0.219
same,glycan array binding signal (z-score),[11],8.86
same,glycan array binding signal (z-score),[12],0.757
same,glycan array binding signal (z-score),Gal(b1-3)GalNAc(b1-3)Gal,-0.295
same,glycan array binding signal (z-score),[13],0.007
same,glycan array binding signal (z-score),[14],-0.389
same,glycan array binding signal (z-score),[15],-0.277
same,glycan array binding signal (z-score),Gal(b1-4)Gal,-0.131
same,glycan array binding signal (z-score),[16],3.1
same,glycan array binding signal (z-score),[17],0.014
same,glycan array binding signal (z-score),[18],2.04
same,glycan array binding signal (z-score),[19],2.93
same,glycan array binding signal (z-score),Gal3S(b1-3)GalNAc,-0.003
same,glycan array binding signal (z-score),[20],-0.287
same,glycan array binding signal (z-score),Gal3S6S(b1-4)GlcNAc,0.068
same,glycan array binding signal (z-score),Gal6S(b1-4)Glc,-0.131
same,glycan array binding signal (z-score),Gal6S(b1-4)GlcNAc,-0.022
same,glycan array binding signal (z-score),[21],1.48
